In PubChem BioAssay (EPA / NIEHS):
Active and inactive are the calls of the source. How the source made its calls: active means hit-call score of the fitted dose curve at least 0.9, where 1 is the maximum; inactive means score below 0.9.

Tests used:
[1] = IUF_NPC1a_proliferation_area_72hr: Leibniz Research Institute for Environmental Medicine (IUF) 72-hour Neural Progenitor Cell Proliferation Area Assay (NPC1a) (AID 2284208)
Procedure: IUF_NPC1 is a cell-based, multiplexed assay that uses hNPC, a human primary neural progenitor cells, with measurements taken at 72 hours after chemical dosing in a 96-well plate. Human neural progenitor cells (hNPC) are generated from human fetal brain cortex at gestational week (GW) 16-19. Grown in suspension culture and under proliferative conditions (proliferation media and growth factors), these cells represent neural progenitor cell proliferation. In the NPC1 assay, hNPC's are exposed to the test compound for 72h. Cell proliferation is assessed as an increase in sphere area using automated phase contrast imaging and as incorporation of Bromodeoxyuridine (BrdU) during DNA synthesis using a luminescence-based cell proliferation ELISA. In parallel, the cell viability is assessed using an alamar blue viability assay and the cytotoxicity using a lactate dehydrogenase dependent membrane integrity assay.IUF_NPC1a_proliferation_area_72hr is one of 4 assay components measured from the IUF_NPC1 assay. It is designed to measure cell proliferation as assessed by an increase in sphere area over 72 h using automated phase contrast imaging.Data from the IUF_NPC1a_proliferation_area component was analyzed at the endpoint IUF_NPC1a_proliferation_area in the positive analysis fitting direction relative to DMSO as the negative control and baseline of activity. Using a type of growth reporter, gain or loss-of-signal activity can be used to understand cell proliferation effects.
After the cell expansion period, the cells are cultured for up to four weeks in which they are passaged every week. Between one to three days after passaging, depending on the size chosen for passaging, spheres at a size of 0.3 mm are used in the assay. For the assessment of neural progenitor cell proliferation, the spheres are plated in poly-Hema coated 96-well U-bottom plates filled with proliferation medium containing growth factors (EGF and FGF). One 0.25 - 0.35 mm big sphere is plated in the middle of each well. Within 3 days NPCs proliferate and grow in size. Cultivation during the test method is performed at 37C and 5% CO2 at a pH of 7.2-7.6. As a positive control, spheres are cultivated in the absence of growth factors (EGF and FGF), which dramatically reduces proliferation. Exposure starts on the plating day (day 0) and is continued over three days, without chemical renewal, until the experiment is terminated. The assay is terminated by the assessment of cell viability, cytotoxicity, and proliferation by BrdU. All endpoints are generated from the same experimental run and from each well/sphere in the 96-well plate.

[2] = IUF_NPC1_viability_72hr: Viability Assessment at 72 hours in the Leibniz Research Institute for Environmental Medicine (IUF) Neural Progenitor Cell Proliferation Assay (NPC1) (AID 2284209)
Procedure, shortened: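 Viability was measured by resazurin-to-resorufin fluorescence (alamar blue) after 72 h of continuous exposure without compound renewal. Each well held one hNPC sphere (gestational week 16-19 fetal cortex, 0.25-0.35 mm) cultured in EGF/FGF proliferation medium at 37C and pH 7.2-7.6.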

[3] = CCTE_Mundy_HCI_Cortical_Synap_Neur_Matur_NeuriteSpotCountPerNeuriteLength: CCTE's Synaptogenesis and Neurite Maturation Assay in rat cortical cells for Neurite Spot Count per Neurite Length, Mundy Lab (AID 2284210)
Procedure, shortened: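 Synaptophysin spots per unit neurite length, measured by automated imaging of MAP2/synaptophysin/Hoechst-stained neurons. Cultures from rat cortex received chemical at DIV 7 with media change through DIV 12; glial growth arrested by AraC at DIV 5; DMSO baseline.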

[4] = CCTE_Mundy_HCI_Cortical_Synap_Neur_Matur_BPCount: CCTE's Synaptogenesis and Neurite Maturation Assay in rat cortical cells for Branch Point Count, Mundy Lab (AID 2284211)
Procedure, shortened: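 HCI read-out of branch points from MAP2/synaptophysin/Hoechst immunofluorescence; rat cortical cultures, AraC DIV 5, dosing DIV 7, fixed DIV 12; fit in positive direction vs DMSO baseline.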

[5] = CCTE_Mundy_HCI_Cortical_NOG_NeuriteCount: CCTE's Neurite Outgrowth Assay in rat cortical cells for Neurite Count, Mundy Lab (AID 2284212);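 further: cells fixed about two days after chemical exposure began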
Procedure, shortened: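 Rat cortical primary cells; compound added 2 h post-plating, 1/10 dilution of working solution. Anti-betaIII-tubulin/AF488 ICC; ArrayScan neurite count vs DMSO.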

[6] = CCTE_Mundy_HCI_Cortical_NOG_NeuriteLength: CCTE's Neurite Outgrowth Assay in rat cortical cells for Neurite Length, Mundy Lab (AID 2284213);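 on AC50: neurites imaged about 48 to 50 h after chemical exposure began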
Procedure, shortened: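 First, rat primary cortical cells were plated and, 2 h later, given test chemical as a 1/10 dilution. Finally, βIII-tubulin immunostaining enabled automated imaging of neurite length.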

[7] = CCTE_Mundy_HCI_Cortical_Synap_Neur_Matur_NeuriteLength: CCTE's Synaptogenesis and Neurite Maturation Assay in rat cortical cells for Neurite Length, Mundy Lab (AID 2284214)
Procedure, shortened: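 Neurite length quantified by automated high-content imaging of MAP2, synaptophysin and Hoechst staining. Rat cortical cells received chemical from DIV 7 to DIV 12 […], glial growth arrested by AraC at DIV 5; DMSO baseline.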

[8] = CCTE_Mundy_HCI_Cortical_Synap_Neur_Matur_NeuriteSpotCountPerNeuron: CCTE's Synaptogenesis and Neurite Maturation Assay in rat cortical cells for Neurite Spot Count per Neuron Count, Mundy Lab (AID 2284215)
Procedure, shortened: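 Developing rat cortical neurons, with glia suppressed by AraC, are exposed to chemicals from DIV 7 to DIV 12. Automated fluorescence imaging of MAP2-labelled neurites and synaptophysin puncta yields a count per neuron, normalised against DMSO wells.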

[9] = CCTE_Mundy_HCI_Cortical_Synap_Neur_Matur_SynapseCount: CCTE's Synaptogenesis and Neurite Maturation Assay in rat cortical cells for Synapse Count, Mundy Lab (AID 2284218)
Procedure, shortened: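 High-content imaging of synaptophysin puncta per MAP2-positive neuron (Hoechst nuclei) in rat cortical cells exposed DIV 7–12 after glial arrest with AraC at DIV 5; decrease relative to DMSO scored.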

[10] = TAMU_PeakParms_SingleDonor1434_Chronotropy: Texas A&M University (TAMU) 1.5-hr Human Induced Pluripotent Stem Cell (iPSC)-derived Cardiomyocytes Calcium (Ca+2) Flux Assay for Cardiotoxicity: Chronotropy (changes in peak frequency) (AID 2284217); settings: actives raise or lower the signal
Procedure, shortened: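 Using fluorescent Ca2+ flux, average beats per second are measured in human iPSC-derived cardiomyocytes treated 90 min (0.5% DMSO vehicle, 0.2–100 uM). Non-beating data points are removed; activity is modeled in both directions relative to DMSO controls.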

Measured: AC50

C#CCOC(=O)[C@@H](C)Oc1ccc(Oc2ncc(Cl)cc2F)cc1
active: [1] 26.6 µM
not listed: [10]
inactive: all other assays above

CSC(=O)c1cccc2nnsc12
not listed: [10]
inactive: all other assays above

CCCN(CCC)C(=O)SCC
not listed: [5] | [10]
inactive: all other assays above

Cc1nn(C)c(Oc2ccccc2)c1C=NOCc1ccc(C(=O)OC(C)(C)C)cc1
inactive: [2]
active: [1] 0.0215 µM | [3] 0.00339 µM | [4] 0.00291 µM | [5] 0.0196 µM | [6] 0.0155 µM | [7] 0.00265 µM | [8] 0.00181 µM | [9] 0.0023 µM

CC(=O)[C@H]1CC[C@H]2[C@@H]3CCC4=CC(=O)CC[C@]4(C)[C@H]3CC[C@]12C
inactive: [10]

S=C([S-])NCCNC(=S)[S-].[Mn+2]
not listed: [4] | [5] | [10]
inactive: all other assays above

CC(C)(c1ccc(O)cc1)c1ccc(O)cc1
active: [7] 50 µM | [8] 50 µM | [10] 50 µM | [9] 50 µM
inactive: [1] | [2] | [3] | [6]

CC1(C)C(C=C(Cl)Cl)C1C(=O)OCc1cccc(Oc2ccccc2)c1 (centres undefined)
active: [4] 8.52 µM | [5] 78.2 µM | [6] 83.7 µM | [7] 8.65 µM | [8] 8.69 µM | [9] 9.11 µM
inactive: [3] | [10]

c1ccc2[nH]c(-c3cscn3)nc2c1
active: [10] 9.92 µM

O=C(O)c1ccccc1
inactive: all assays above

COCCO
inactive: [10]

CCN(CC)C(=O)c1cccc(C)c1
not listed: [10]
inactive: all other assays above

S=C(S)NCCNC(=S)S.[Mn+2].[S-]C([S-])=NCCN=C([S-])[S-].[Zn+2]
not listed: [10]
inactive: all other assays above
